ALR H2O2 inh – blocks human ALR sulfhydryl oxidase activity; P55789; purified ALR, DTT oxidation, H2O2 HRP-luminol luminescence; inhibition, % (concentration not given with the values); 290,000 tested, 3.8% active; AID 485317;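 active = mean replicate inhibition above about 79%, with every replicate also reaching it, limit read from the data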
ABHD5 PLIN5 PPI – inhibitors of human ABHD5-perilipin-5 interaction. Split G. princeps luciferase complementation, luminescence, 4 h. inhibition, % at 4 µM. 360,000 tested, 0.78% active;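 active = inhibition above the mean inhibition across every tested compound plus 3 SD, cut at about 22% in these data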
PRMT1 FP inh – PRMT1 (human) inhibition, primary screen; Q99873; 370,000 tested, 1.3% active; recombinant PRMT1, activity-based probe fluorescence polarization; AID 652257; inhibition, % at 2.79 µM;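 active = inhibition above about 21% made by adding two undisclosed values, limit read from the data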
rCAG binder – r(CAG) repeat RNA binding | inhibition, % at 3 µM | TO-PRO-1 dye displacement fluorescence | 370,000 tested, 1.3% active;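 active = inhibition above the plate cutoff, the mean of all test compounds on that plate plus 3 SD, cut at about 35% in these data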;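 note: higher means more dye released from RNA so lower well fluorescence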
LANA-H2B inh – blocks KSHV LANA binding to histone H2A/H2B. Q9QR71. cell-free LANA-H2A/H2B peptide, fluorescence polarization. inhibition, % (concentration not given with the values). 320,000 tested, 0.6% active. AID 2629; in the data active = inhibition mostly above about 10%, no sharp cut-off; inactive = mostly below about 6.7%
Rtt109 HAT inh – inhibitors of Candida albicans Rtt109/Vps75 histone acetyltransferase | Q5AAJ8 | purified Rtt109/Vps75, ThioGlo CoA-SH fluorescence, 4 h | inhibition, % at 34.9 µM | 330,000 tested, 0.16% active | AID 540336;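 active = inhibition of at least 50% in every replicate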
Target sequence (Q5AAJ8 whole entry, looked up): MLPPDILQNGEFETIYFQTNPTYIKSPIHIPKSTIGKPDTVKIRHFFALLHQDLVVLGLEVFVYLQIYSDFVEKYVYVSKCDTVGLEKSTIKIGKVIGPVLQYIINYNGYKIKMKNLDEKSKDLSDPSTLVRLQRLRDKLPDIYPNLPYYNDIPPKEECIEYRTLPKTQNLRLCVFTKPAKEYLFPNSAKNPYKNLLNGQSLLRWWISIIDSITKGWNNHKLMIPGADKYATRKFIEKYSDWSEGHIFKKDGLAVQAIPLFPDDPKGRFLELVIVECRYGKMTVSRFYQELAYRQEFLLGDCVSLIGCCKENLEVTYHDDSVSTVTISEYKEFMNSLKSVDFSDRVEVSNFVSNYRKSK
Each line names hits and unclear results; the compound was inactive in the other large screens. An excerpt weighted towards active compounds, which were near 5.9% of everything screened.

Fc1ccc2[nH]c3c(Cl)ncnc3c2c1	ALR H2O2 inh 95
C/C(=C1/SC(=S)N(CCC(=O)O)C1=O)c1ccc(O)cc1	ALR H2O2 inh 98
CCCCOCC1CN(Cc2ccccc2OC)S(=O)(=O)c2cc(Cl)ccc2O1 (stereo not given)	none (no result: ALR H2O2 inh, ABHD5 PLIN5 PPI, LANA-H2B inh, Rtt109 HAT inh)
O=C(NN=Cc1ccc(N2CCOCC2)s1)c1ccc([N+](=O)[O-])cc1	ALR H2O2 inh inconclusive
CC(=O)N1N=C(c2cccs2)CC1c1ccc(C)o1 (stereo not given)	LANA-H2B inh 36
Cc1ccc2c(c1)c1c(n2CC(O)CNC2CCCC2)CCCC1 (stereo not given)	ALR H2O2 inh 89
CCNC(=O)c1ccc(CSc2nc3ccccc3s2)cc1	ALR H2O2 inh 99
Cc1nn(S(=O)(=O)c2ccc(C(C)C)cc2)c(C)c1S(=O)(=O)N1CCOCC1	Rtt109 HAT inh 54.3
CC(C)(C)N1C(=O)c2ccc(C(=O)Nc3ccc(O)cc3)cc2C1=O	ALR H2O2 inh 98
NNC(=O)C1C(O)CCC2CN3CCc4c([nH]c5ccccc45)C3CC21 (stereo not given)	PRMT1 FP inh 22 (no result: ALR H2O2 inh, LANA-H2B inh)
O=C(CSCc1ccco1)c1ccc(Cl)s1	ALR H2O2 inh 98 (no result: ABHD5 PLIN5 PPI, PRMT1 FP inh, rCAG binder, Rtt109 HAT inh)
O=C1N=NC(=O)N1c1ccccc1	ALR H2O2 inh 87.5
COc1ccc(NC(=O)CN2CCN(c3nc(-c4cccc(OC)c4)cs3)CC2)cc1	ALR H2O2 inh 99
CO[C@@H]1[C@H](O)CC[C@]2(O)CN(c3ccccc3)[C@](C)([C@H](O)CC=C(C)C)[C@@H]12	none (no result: ALR H2O2 inh, ABHD5 PLIN5 PPI, LANA-H2B inh, Rtt109 HAT inh)
O=C(CSc1nccn1-c1cccc(Cl)c1)Nc1ccc2c(c1)OCCO2	ALR H2O2 inh 98.6
S=c1[nH]nc(COc2ccc(Cl)cc2Cl)n1-c1ccccc1	ALR H2O2 inh 84
CC1CCCCN1CC(=O)Nc1ccc(N2CCCCCC2)cc1 (stereo not given)	ALR H2O2 inh 99
O=C(c1cccc2ccccc12)N1CCCCC1	LANA-H2B inh 11
O=C(Nc1ccc(Oc2ccccc2)cc1)c1csc([C@@H]2C[C@H](O)[C@@H](CO)O2)n1	none (no result: ALR H2O2 inh, LANA-H2B inh, Rtt109 HAT inh)
O=C(Nc1cccc(C(F)(F)F)c1)C(Sc1cccc[n+]1[O-])c1ccccc1 (stereo not given)	ALR H2O2 inh 78.3
CCOC(=O)C1(Cc2ccccc2)CCN(Cc2ccccc2[N+](=O)[O-])CC1	none (no result: ALR H2O2 inh, ABHD5 PLIN5 PPI, LANA-H2B inh, Rtt109 HAT inh)
CCN(CC)CCOC(=O)C1(c2ccccc2)CCCC1	LANA-H2B inh 36
CN(C(=O)CCc1nnc(-c2ccc(-c3ccccc3)cc2)o1)C1CCOCC1	LANA-H2B inh 14.8
Nc1ccc(Oc2cccc(Oc3ccc(N)cc3)c2)cc1	ALR H2O2 inh 100
Cc1cc(CNC(=O)[C@H]2C[C@@H]2[C@H](NP(=O)(c2ccccc2)c2ccccc2)c2ccccc2)nn1C	LANA-H2B inh 24 (no result: ABHD5 PLIN5 PPI, Rtt109 HAT inh)
COc1ccccc1N1CCN(CCCn2c(=S)[nH]c3ccccc3c2=O)CC1	ALR H2O2 inh 96.8
Cc1nccn1CC(=O)c1ccc(O)c(O)c1	ALR H2O2 inh 87
O=C1N[C@H]2CC=C[C@H]2Nc2ccccc21	none (no result: ALR H2O2 inh, LANA-H2B inh)
c1ccc(-c2ccc(CNc3nc(-c4ccccn4)nnc3-c3ccccc3)cc2)cc1	none (no result: ALR H2O2 inh, ABHD5 PLIN5 PPI, rCAG binder, LANA-H2B inh, Rtt109 HAT inh)
CN(CCOc1ccccc1)C(=O)CCc1c[nH]c2ccccc12	ALR H2O2 inh 96
Cc1cccc(-c2ccc(O)cc2CN2CCN(c3ncc(Cc4ccccc4)cn3)CC2)c1	none (no result: ALR H2O2 inh, LANA-H2B inh, Rtt109 HAT inh)
COc1ccc(N2CCN(C(CNC(=O)C(=O)NCCc3c[nH]c4ccccc34)c3ccco3)CC2)cc1 (stereo not given)	none
CCOc1cccc2c1OC(c1cc(OC)c(OC)c(OC)c1)N1N=C(c3ccc(C)o3)CC21 (stereo not given)	ABHD5 PLIN5 PPI 25 (no result: PRMT1 FP inh, rCAG binder)
O=C(O)c1ccc(/C=N/n2c(C3CCCCC3)n[nH]c2=S)cc1	ALR H2O2 inh 98
CC(C)Cn1c(N)c(/C=N/NC(=O)c2ccc(Cl)cc2)c(=O)n(C)c1=O	none
COCCn1c(=O)[nH]c2cc(C(=O)N3CCN(c4ccc(OC)cc4)CC3)ccc2c1=O	ALR H2O2 inh 96
FC(F)(F)c1cccc(NC(=S)NCc2ccccn2)c1	none
CC(C)C[C@H]1CN(CCCC[C@@H]2CNC(=O)C(=O)N2Cc2ccccc2)C(=O)C(=O)N1Cc1ccccc1	none (no result: ALR H2O2 inh, LANA-H2B inh, Rtt109 HAT inh)
Oc1c(C=C2N=c3ccccc3=N2)sc(=S)n1C1CCCC1	none
CC1CCCCC1NC(=O)c1ccc(S(=O)(=O)NNC(=O)c2ccncc2)cc1 (stereo not given)	ALR H2O2 inh 99
O=C(NN1C(=O)/C(=C/c2ccc(O)cc2)SC1=S)c1cccc(O)c1	ALR H2O2 inh 99
